Test results taken from PubChem BioAssay (EPA / NIEHS).
Results filed as inconclusive are left out. The source made the active and inactive calls. How the source made its calls, unless noted: active means hit-call score of the fitted dose curve at least 0.9, where 1 is the maximum; inactive means score below 0.9.

How the values were obtained:
[1] = biological target: Retinoic acid receptor RXR-alpha (Homo sapiens) (UniProt P19793); experiment: ATG_RXRa_TRANS: Attagene TRANS-FACTORIAL HepG2 Assay for human Retinoid X Receptor alpha (RXRa) (AID 2283012; active means hit-call score of the fitted dose curve at least 0.9, where 1 is the maximum)
In short: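 TRANS format reporting activity of exogenous RXRa-Gal4 chimera in transiently transfected HepG2, 24 h exposure. Reporter transcripts quantified by RT-PCR with capillary electrophoresis, with gain of signal scored relative to DMSO.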

[2] = biological target: human Thyroid Receptor alpha (THRa1), THRA (gene 7067) (UniProt P10827); experiment: ATG_THRa1_TRANS: Attagene TRANS-FACTORIAL HepG2 Assay for human Thyroid Receptor alpha (THRa1) (AID 2283014; active means hit-call score of the fitted dose curve at least 0.9, where 1 is the maximum)
In short: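 Transient HepG2 transfection, NR-Gal4 chimera driving GAL4-UAS reporters; 24 h compound exposure; total RNA, oligo(dT) RT, PCR, fluorescent primer extension, capillary electrophoresis. Upward direction vs DMSO control.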

[3] = read-out: E-selectin (Homo sapiens) (UniProt P16581); experiment: BSK_3C_Eselectin: BioMAP Diversity Plus: 3C Assay for Eselectin Biomarker Activity (AID 2283015); details: primary human endothelial cells (HUVEC); actives raise or lower the signal
In short: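 HUVEC, 3C stimulation; compound exposure 24 h; E-selectin by ELISA; gain- or loss-of-signal fitted bidirectionally vs DMSO baseline.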

[4] = read-out: Interleukin-1 alpha (IL1a), IL1A (gene 3552); experiment: BSK_BE3C_IL1a: BioMAP Diversity Plus: BE3C Assay for Interleukin-1 alpha (IL1a) Biomarker Activity (AID 2283016); details: primary human bronchial epithelial cells; actives raise or lower the signal
In short: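 IL-1a measured by ELISA after 24 h treatment of human primary bronchial epithelial cells, with gain or loss of signal fitted versus DMSO. Parallel cultures stained with SRB gauge overt cytotoxicity.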

[5] = read-out: Monocyte Chemoattractant Protein-1 (MCP1), CCL2 (gene 6347); experiment: BSK_3C_MCP1: BioMAP Diversity Plus: 3C Assay for Monocyte Chemoattractant Protein-1 (MCP1) Biomarker Activity (AID 2283017); details: primary human endothelial cells (HUVEC); actives raise or lower the signal
In short: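 HUVEC, 3C system; 24 h chemical exposure; MCP-1 by ELISA; bidirectional curve fit vs DMSO baseline.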

[6] = read-out: Monocyte Chemoattractant Protein-1 (MCP1), CCL2 (gene 6347); experiment: BSK_4H_MCP1: BioMAP Diversity Plus: 4H Assay for Monocyte Chemoattractant Protein-1 (MCP1) Biomarker Activity (AID 2283018); details: primary human endothelial cells (HUVEC); actives raise or lower the signal
In short: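 ELISA of MCP-1 (CCL2) 24 h after chemical dosing of HUVEC in the BioMAP 4H system. Gain or loss versus DMSO fitted; parallel SRB staining (560 nm) tracked overt cytotoxicity.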

[7] = read-out: Human Leukocyte Antigen - DR isotype (HLADR), HLA-DRA (gene 3122); experiment: BSK_3C_HLADR: BioMAP Diversity Plus: 3C Assay for Human Leukocyte Antigen - DR isotype (HLADR) Biomarker Activity (AID 2283019); details: primary human endothelial cells (HUVEC); actives raise or lower the signal
In short: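 HUVEC, 3C stimulation, 24 h post-dose; HLA-DR by ELISA; bidirectional curve fit vs DMSO baseline; gain or loss of signal scored.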

[8] = read-out: Interleukin-8 (IL8), CXCL8 (gene 3576); experiment: BSK_3C_IL8: BioMAP Diversity Plus: 3C Assay for Interleukin-8 (IL8) Biomarker Activity (AID 2283020); details: primary human endothelial cells (HUVEC); actives raise or lower the signal
In short: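 IL-8 was measured by ELISA in HUVEC cultures 24 h after chemical dosing, with gain or loss of signal fitted relative to DMSO. Parallel SRB total-protein staining tracked overt cytotoxicity.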

[9] = read-out: Monokine induced gamma interferon (MIG), CXCL9 (gene 4283); experiment: BSK_3C_MIG: BioMAP Diversity Plus: 3C Assay for Monokine induced gamma interferon (MIG) Biomarker Activity (AID 2283021); details: primary human endothelial cells (HUVEC); actives raise or lower the signal
In short: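 ELISA measurement of MIG in human umbilical vein endothelial cells 24 h after treatment. Cytotoxicity tracked by SRB staining in parallel cultures; gain or loss of signal fitted relative to DMSO.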

[10] = biological target: human Vitamin D Receptor (VDR), VDR (gene 7421) (UniProt P11473); experiment: ATG_VDR_TRANS: Attagene TRANS-FACTORIAL HepG2 Assay for human Vitamin D Receptor (VDR) (AID 2283022; active means hit-call score of the fitted dose curve at least 0.9, where 1 is the maximum)
In short: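 RT-PCR/capillary electrophoresis read-out of reporter mRNA induction in transiently transfected HepG2; 24 h dosing; chimeric NR-Gal4 (TRANS format); gain-of-signal fit against DMSO baseline.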

[11] = BSK_3C_SRB: Viability Assessment in the BioMAP Diversity Plus: 3C Assay (AID 2283023); details: primary human endothelial cells (HUVEC);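 further: cells read 24 h after compound dosing; fitted both ways against DMSO so a hit may be signal rise or drop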
In short: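 HUVEC, 24 h post-dose; 10% TCA fix, 0.1% SRB stain, A560 nm. Bidirectional curve fit vs DMSO negative control.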

[12] = read-out: Matrix Metallopeptidase 1 (MMP1), MMP1 (gene 4312); experiment: BSK_BE3C_MMP1: BioMAP Diversity Plus: BE3C Assay for Matrix Metallopeptidase 1 (MMP1) Biomarker Activity (AID 2283024); details: primary human bronchial epithelial cells; actives raise or lower the signal
In short: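 ELISA measurement of MMP-1 after 24 h compound exposure of primary human bronchial epithelial cells. Changes in either direction fitted relative to DMSO; parallel SRB staining checked overt cytotoxicity.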

[13] = BSK_3C_Vis: BioMAP Diversity Plus: 3C Assay for Morphology Visualization (AID 2283025); details: primary human endothelial cells (HUVEC);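 further: fitted both ways so gain or loss versus DMSO counts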;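 on AC50: light microscopy image of cell morphology used as background control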
In short: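 Light-microscopy visualization of HUVEC cultures at 24 h post-treatment, with DMSO as baseline for bidirectional fitting.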

[14] = read-out: Pselectin, SELP (gene 6403); experiment: BSK_4H_Pselectin: BioMAP Diversity Plus: 4H Assay for Pselectin Biomarker Activity (AID 2283026); details: primary human endothelial cells (HUVEC); actives raise or lower the signal
In short: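 ELISA of surface P-selectin on HUVEC, 24 h after dosing, with parallel SRB staining (0.1% after 10% TCA fixation, 560 nm) for overt cytotoxicity. Activity fitted in both directions relative to DMSO.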

[15] = BSK_4H_SRB: Viability Assessment in the BioMAP Diversity Plus: 4H Assay (AID 2283027); details: primary human endothelial cells (HUVEC);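 further: cells exposed to compound for 24 h before staining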;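 on AC50: curves fitted both ways versus DMSO so AC50 may be loss or gain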
In short: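 HUVEC, 24 h post-dose; 10% TCA fix, 0.1% SRB stain, A560 nm. Total protein = overt cytotoxicity, parallel to biomarker read. Bidirectional fit vs DMSO baseline.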

[16] = BSK_BE3C_SRB: Viability Assessment in the BioMAP Diversity Plus: BE3C Assay (AID 2283028); details: primary human bronchial epithelial cells;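 on AC50: fitted both ways so AC50 may mark signal gain or loss versus DMSO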
In short: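 Primary human bronchial epithelium; chemical dosing, 24 h; 10% TCA fix, 0.1% SRB stain, A560; bidirectional fit vs DMSO baseline.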

[17] = read-out: Thrombomodulin, THBD (gene 7056); experiment: BSK_3C_Thrombomodulin: BioMAP Diversity Plus: 3C Assay for Thrombomodulin Biomarker Activity (AID 2283029); details: primary human endothelial cells (HUVEC); actives raise or lower the signal
In short: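 ELISA measurement of thrombomodulin on HUVEC surface 24 h after chemical dosing; activity fitted in both directions relative to DMSO vehicle.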

[18] = read-out: Urokinase-type plasminogen activator receptor (uPAR), PLAUR (gene 5329); experiment: BSK_4H_uPAR: BioMAP Diversity Plus: 4H Assay for Urokinase-type plasminogen activator receptor (uPAR) Biomarker Activity (AID 2283030); details: primary human endothelial cells (HUVEC); actives raise or lower the signal
In short: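 HUVEC, 24 h post-dose; uPAR by ELISA; bidirectional fit vs DMSO baseline.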

[19] = read-out: Vascular endothelial growth factor receptor 2 (Homo sapiens) (UniProt P35968); experiment: BSK_4H_VEGFRII: BioMAP Diversity Plus: 4H Assay for Vascular endothelial growth factor receptor 2 (VEGFR2) Biomarker Activity (AID 2283031); details: primary human endothelial cells (HUVEC); actives raise or lower the signal;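 on AC50: cell-surface VEGFR2 protein level quantified by ELISA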
In short: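 HUVEC (human primary), 4H system; 24 h post-dose; VEGFRII by ELISA; bidirectional curve fit vs DMSO baseline; gain or loss of signal scored.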

[20] = biological target: human Retinoid X Receptor beta (RXRb), RXRB (gene 6257) (UniProt P28702); experiment: ATG_RXRb_TRANS: Attagene TRANS-FACTORIAL HepG2 Assay for human Retinoid X Receptor beta (RXRb) (AID 2283013; active means hit-call score of the fitted dose curve at least 0.9, where 1 is the maximum)
In short: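 Readout is reporter transcript induction after 24 h dosing. It is measured by RT-PCR of total RNA followed by fluorescent capillary electrophoresis. HepG2 liver cells carry transfected multiple reporter units driven by an exogenous RXRb-Gal4 fusion; activity is relative to DMSO.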

Measured: AC50

Chain of human Thyroid Receptor alpha (THRa1), THRA (gene 7067) (P10827 whole entry, looked up, the tested form may be a part): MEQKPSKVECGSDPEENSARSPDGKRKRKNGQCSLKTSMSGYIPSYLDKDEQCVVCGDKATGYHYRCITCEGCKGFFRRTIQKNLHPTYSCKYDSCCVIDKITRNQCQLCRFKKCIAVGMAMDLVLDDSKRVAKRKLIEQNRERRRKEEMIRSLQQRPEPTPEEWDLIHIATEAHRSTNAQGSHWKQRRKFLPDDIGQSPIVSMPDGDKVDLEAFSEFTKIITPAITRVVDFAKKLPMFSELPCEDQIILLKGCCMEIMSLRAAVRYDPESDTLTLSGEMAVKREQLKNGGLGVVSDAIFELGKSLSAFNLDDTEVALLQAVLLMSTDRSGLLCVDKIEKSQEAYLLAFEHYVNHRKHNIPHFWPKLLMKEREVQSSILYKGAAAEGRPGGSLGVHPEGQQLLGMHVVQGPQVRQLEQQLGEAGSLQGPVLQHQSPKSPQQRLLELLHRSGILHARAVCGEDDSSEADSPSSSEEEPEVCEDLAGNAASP
Chain of E-selectin (Homo sapiens) (P16581 whole entry, looked up): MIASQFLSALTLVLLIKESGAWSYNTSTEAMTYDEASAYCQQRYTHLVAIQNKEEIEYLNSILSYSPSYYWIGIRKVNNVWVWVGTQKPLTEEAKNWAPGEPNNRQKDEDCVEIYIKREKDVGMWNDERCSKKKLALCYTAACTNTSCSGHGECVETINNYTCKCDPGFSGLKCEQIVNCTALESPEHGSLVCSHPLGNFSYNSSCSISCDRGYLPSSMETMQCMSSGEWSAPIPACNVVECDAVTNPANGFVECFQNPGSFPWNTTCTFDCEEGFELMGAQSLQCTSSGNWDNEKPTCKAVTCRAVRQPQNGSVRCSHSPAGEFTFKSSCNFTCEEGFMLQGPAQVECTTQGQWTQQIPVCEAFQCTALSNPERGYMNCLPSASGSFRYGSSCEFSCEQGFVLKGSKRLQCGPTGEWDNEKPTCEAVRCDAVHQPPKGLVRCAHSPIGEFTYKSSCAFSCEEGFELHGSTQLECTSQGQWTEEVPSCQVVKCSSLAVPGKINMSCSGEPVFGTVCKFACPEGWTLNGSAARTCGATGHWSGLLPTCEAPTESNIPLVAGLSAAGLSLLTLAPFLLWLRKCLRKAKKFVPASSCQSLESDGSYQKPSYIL
Chain of human Retinoid X Receptor beta (RXRb), RXRB (gene 6257) (P28702 whole entry, looked up, the tested form may be a part): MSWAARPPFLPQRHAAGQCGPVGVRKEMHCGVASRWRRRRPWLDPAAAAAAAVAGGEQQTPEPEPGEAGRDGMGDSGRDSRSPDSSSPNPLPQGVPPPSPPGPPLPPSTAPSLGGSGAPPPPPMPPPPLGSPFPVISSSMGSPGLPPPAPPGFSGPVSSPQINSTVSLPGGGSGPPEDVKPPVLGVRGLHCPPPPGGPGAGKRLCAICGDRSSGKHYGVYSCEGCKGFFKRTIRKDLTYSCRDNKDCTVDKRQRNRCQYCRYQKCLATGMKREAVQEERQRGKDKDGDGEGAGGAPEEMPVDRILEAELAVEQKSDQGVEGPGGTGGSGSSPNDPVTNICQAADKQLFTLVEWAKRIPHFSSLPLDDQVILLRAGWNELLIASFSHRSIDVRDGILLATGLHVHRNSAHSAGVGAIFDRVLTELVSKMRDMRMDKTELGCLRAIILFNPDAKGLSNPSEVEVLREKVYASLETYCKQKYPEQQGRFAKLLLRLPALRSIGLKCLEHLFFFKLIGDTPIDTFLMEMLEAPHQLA
Chain of human Vitamin D Receptor (VDR), VDR (gene 7421) (P11473 whole entry, looked up, the tested form may be a part): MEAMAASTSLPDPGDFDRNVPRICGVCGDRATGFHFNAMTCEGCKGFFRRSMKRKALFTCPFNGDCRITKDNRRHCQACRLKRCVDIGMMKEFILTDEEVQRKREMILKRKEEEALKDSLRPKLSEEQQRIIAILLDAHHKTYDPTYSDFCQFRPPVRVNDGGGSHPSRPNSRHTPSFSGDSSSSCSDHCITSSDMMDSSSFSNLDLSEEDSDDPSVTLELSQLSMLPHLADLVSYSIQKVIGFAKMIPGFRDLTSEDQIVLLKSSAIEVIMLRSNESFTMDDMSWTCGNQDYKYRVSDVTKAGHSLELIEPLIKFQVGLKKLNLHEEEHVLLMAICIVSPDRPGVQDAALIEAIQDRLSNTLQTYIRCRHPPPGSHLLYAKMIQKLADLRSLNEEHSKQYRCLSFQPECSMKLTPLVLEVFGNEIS
Chain of Retinoic acid receptor RXR-alpha (Homo sapiens) (P19793 whole entry, looked up, the tested form may be a part): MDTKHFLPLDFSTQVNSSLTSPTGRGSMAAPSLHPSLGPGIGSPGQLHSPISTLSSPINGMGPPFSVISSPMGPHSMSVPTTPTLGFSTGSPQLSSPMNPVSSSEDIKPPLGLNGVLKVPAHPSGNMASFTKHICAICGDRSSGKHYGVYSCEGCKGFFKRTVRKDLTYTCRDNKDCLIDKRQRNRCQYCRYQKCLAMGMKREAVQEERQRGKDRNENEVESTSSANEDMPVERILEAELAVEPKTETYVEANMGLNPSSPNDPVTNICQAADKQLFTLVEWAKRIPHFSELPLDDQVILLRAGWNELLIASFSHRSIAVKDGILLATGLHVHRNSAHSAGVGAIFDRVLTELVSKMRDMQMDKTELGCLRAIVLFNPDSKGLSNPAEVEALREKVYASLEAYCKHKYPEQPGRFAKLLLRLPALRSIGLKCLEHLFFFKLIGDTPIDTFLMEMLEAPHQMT

O=C(NS(=O)(=O)/C=C/c1cccs1)c1ccc(F)cc1Br
active: [12] 1.31 µM
not listed: [20]
inactive: all other assays above

O=C(N[C@@H](c1ccccc1)[C@@H]1CCCCN1)c1cccc(C(F)(F)F)c1Cl
active: [4] 36 µM | [5] 20 µM | [7] 29.2 µM | [8] 12.7 µM | [11] 20 µM | [12] 31.8 µM | [13] 13.7 µM | [14] 20 µM | [16] 34.3 µM
inactive: [3] | [6] | [9] | [10] | [15] | [17] | [18] | [19]

CCCCCCCCCCCCCCCCO
not listed: [1] | [10] | [18] | [20]
inactive: all other assays above

NC=O
not listed: [1] | [9]
inactive: all other assays above

Cc1ccc(-c2cc(C(F)(F)F)nn2-c2ccc(S(N)(=O)=O)cc2)cc1
inactive: [19]
active: [3] 30 µM | [4] 33.3 µM | [5] 37.8 µM | [6] 27.8 µM | [7] 31 µM | [8] 32.7 µM | [11] 23.1 µM | [12] 31.7 µM | [13] 37.5 µM | [14] 25.8 µM | [15] 28 µM | [16] 35.7 µM | [17] 28.4 µM | [18] 20 µM

C#CC(O)C(CC)CCCC (stereo not drawn)
not listed: [1] | [2] | [9] | [10] | [18]
inactive: all other assays above

CCCCC(CC)COP(=O)(OCC(CC)CCCC)OCC(CC)CCCC (stereo not drawn)
active: [5] 18.2 µM | [6] 20 µM | [7] 20 µM | [8] 14 µM | [11] 20 µM | [13] 13.7 µM | [14] 12.2 µM | [15] 20 µM | [18] 20 µM | [19] 20 µM
inactive: [3] | [4] | [9] | [10] | [12] | [16] | [17]

CCCC(=O)O
not listed: [1] | [2] | [9] | [18] | [20]
inactive: all other assays above

OCC(O)CO
not listed: [1] | [2] | [9] | [10] | [20]
inactive: all other assays above

CC1(C)C(=O)NC(=O)N1CO
not listed: [1] | [2] | [18]
inactive: all other assays above

CC(COCC(C)OC(=O)c1ccccc1)OC(=O)c1ccccc1 (stereo not drawn)
not listed: [1] | [9] | [18] | [20]
inactive: all other assays above

OCC(CO)n1cnc(-c2ccc(F)cc2)c1-c1ccnc(Oc2ccccc2)n1
active: [5] 1.08 µM | [7] 0.254 µM | [8] 0.852 µM | [12] 0.594 µM | [17] 2.28 µM
not listed: [1] | [2] | [9] | [10] | [20]
inactive: all other assays above

CC(C)(C)c1ccccc1
not listed: [1] | [2] | [20]
inactive: all other assays above

CC1=C(C)S(=O)(=O)CCS1(=O)=O
active: [13] 39 µM
not listed: [1] | [9] | [10] | [18] | [20]
inactive: all other assays above

CC(C)NCC(O)c1ccc(O)c(O)c1 (stereo not drawn)
not listed: [1] | [2] | [10] | [18]
inactive: all other assays above
